# Assay outcomes (PubChem)
# A selection: hits, their analogues and other compounds. The true share with any hit is near 2.2%.
# SMARCA2 activ: increases SMARCA2 function in MMTV reporter cells. MG213 cells, MMTV-luciferase reporter, dexamethasone, overnight. 370,000 compounds, 1% hits. activation, % at 9.1 µM; in the data active means activation above about 7.8%;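 further: 0% = vehicle wells and 100% = reference activator wells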
# GalR3 antag: human GalR3 antagonism; O60755; HEK293 GalR3-CNG cAMP membrane potential fluorescence; galR3 body fused to GalR1 C-terminus; inhibition, % at 3 µM; 360,000 compounds, 0.44% hits; AID 651719;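 active means inhibition above the screen-wide average plus 3 SD, cut at about 13% in these data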;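 further: forskolin and galanin both at EC90 stimulate the cells; cAMP rise reported by CNG channel membrane potential dye signal; 0% = forskolin plus galanin with DMSO and 100% = forskolin alone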
# Target sequence (O60755 1-299 limits assumed): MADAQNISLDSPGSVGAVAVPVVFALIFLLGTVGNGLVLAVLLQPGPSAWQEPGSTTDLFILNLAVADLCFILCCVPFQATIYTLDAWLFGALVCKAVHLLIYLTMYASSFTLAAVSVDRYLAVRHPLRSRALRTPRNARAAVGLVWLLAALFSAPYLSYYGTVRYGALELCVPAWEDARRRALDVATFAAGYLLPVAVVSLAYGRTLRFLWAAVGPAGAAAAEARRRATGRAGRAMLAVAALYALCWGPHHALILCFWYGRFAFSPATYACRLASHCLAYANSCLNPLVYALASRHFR
# HIF act: HIF pathway transcriptional activation. U2OS HRE-luciferase reporter, luminescence; normalized: DMSO 0%, desferrioxamine 100%. activation, % at 7.5 µM (by protocol). 300,000 compounds, 0.32% hits. AID 1910;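 active means mean activation of at least 10% of the iron chelator positive control signal, with at least half of replicates also reaching 10%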
# Hsp70 act: switches on Hsp70 transcription | HeLa Hsp70 promoter luciferase reporter, luminescence; scaled: vehicle 0, proteasome-inhibitor control 100% | activation, % at 10 µM | 200,000 compounds, 0.04% hits | AID 1203;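 active means activation above the mean across all tested compounds plus 3 SD, cutoff set per campaign, cut at about 5.5% in these data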;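 further: 100% = MG132 at 30 µM as the positive control and 0% = DMSO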
# FXN GAA850 act: increases GAA850 frataxin promoter reporter activity; HEK293 lucGAA850 FXN promoter luciferase reporter, 24 h; percent of 10 µM SAHA response; activation, % at 6 µM; 360,000 compounds, 0.56% hits;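 active means activation above the average of all compounds screened plus 3 SD, cutoff fixed separately per campaign, cut at about 7.5% in these data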;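 further: 0% = DMSO wells and 100% = 10 µM SAHA wells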
# SMARCA2 act conf: SMARCA2 activation, confirmation screen. AID 652260. 3,500 compounds, 30% hits. activation, % at 9.1 µM. MG213 cells, MMTV-luciferase with dexamethasone, luminescence, overnight; MG213 cells expressing E1A, Rb sequestered; DMSO wells 0%, reference activator 100%. shares compounds with SMARCA2 activ;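 active means activation above its plate's cutoff, the mean activation of tested wells plus 3 SD, cut at about 7.9% in these data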
# GAL4-VP16 Luc: GAL4-VP16 reporter activation counter-screen; shares compounds with SMARCA2 activ; HEK293 GAL4-VP16 pG5luc reporter, luciferase luminescence; scaled: DMSO wells 0%, SAHA wells 100%; activation, % at 9.1 µM; 3,500 compounds, 41% hits; AID 686939;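 active means activation above the solvent-only control well mean plus 3 SD, averaged across control plates, cut at about 5.2% in these data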
# Active calls of the source: *; . = not tested or not shown.
SMILES,SMARCA2 activ,GalR3 antag,HIF act,Hsp70 act,FXN GAA850 act,SMARCA2 act conf,GAL4-VP16 Luc
COC(=O)[C@]12C[C@H](CC(=O)NCCC(C)C)C(=O)N(CCC3=CCCCC3)C1=C[C@H](C1CCCC1)O[C@@H]2C,-5,.,.,.,.,.,.
Cn1c(=O)cc(SCC(=O)NCCC2=CCCCC2)c2ccc(Cl)cc21,8.3*,-8,0,0,3,5,2
O=c1c(Br)c(N2CCCCC2)cnn1-c1ccccc1,8.7*,-9,1,0,4,9.8*,9.0*
COc1ccc(-c2noc(C3CCCN(C(=O)N[C@@H]4C[C@H]4c4ccccc4)C3)n2)cc1 (stereo not given in full),-3,.,.,.,.,.,.
O=C(Nc1nnc(C(F)(F)F)s1)C1COc2ccccc2O1 (stereo not given),-2,1,1,0,2,.,.
O=C(c1ccc2c3n(nc2c1)-c1ccccc1CO3)N1CCCCC1,8,-3,-2,.,4,.,.
Cc1ccc(C(=O)CSc2nnc(-c3ccco3)n2Cc2ccccc2)cc1,11*,-7,6,0,4,6,4
Cc1ccc(C(=O)COc2nc(C)cc(C)c2C#N)cc1,-3,0,0,0,-1,.,.
CCOC(=O)c1c(NC(C)=O)sc2c(OCC(O)CNC(C)(C)C)c(Br)ccc12 (stereo not given),11*,-5,0,0,3,8.7*,2
CCCC[C@@H]1C(=O)N2N=Cc3cscc3[C@H]2N2N=Cc3cscc3[C@@H]12,-1,.,.,.,.,.,.
Cc1ccc(C(=O)O/N=C(\N)Cc2cccs2)cc1[N+](=O)[O-],8.2*,3,2,.,0,3,3
CNS(=O)(=O)c1ccc(NC(=S)Nc2ccc3c(c2)OCO3)cc1,9.0*,-3,2,0,3,3,0
COc1ccc(Sc2cccc3c2S(=O)(=O)N(C2CC2)C[C@@H](COCc2ccccc2)O3)cc1OC,-3,0,.,.,.,.,.
Cc1ccc(NC(=O)CNC(=O)COc2ccccc2)nc1,-1,-3,0,.,-2,.,.
COc1cc(Cl)nn(-c2ccccc2)c1=O,11*,-10,0,0,0,-1,2
CC1CC1C(=O)N1CCC(Oc2cccnc2)CC1 (stereo not given),1,.,.,.,.,.,.
Cc1cc(NS(=O)(=O)c2ccc(NC(=O)Cc3ccc(Cl)c(F)c3)cc2)no1,1,.,.,.,.,.,.
CN(C(=O)CNC(=O)c1ccccc1OCC(=O)Nc1ccc(I)cc1)c1ccccc1,-2,.,.,.,.,.,.
O=C(N/N=C/c1ccc2c(c1)OCO2)C1COc2ccccc2O1 (stereo not given),8.5*,-5,0,0,2,5,1
COc1cccc(/C=N/Nc2nnc(C)n2N)c1OCc1ccccc1Cl,16*,-2,-1,0,-2,0,1
COc1cccc(Nc2nc(-c3cccnc3)cs2)c1,11*,-9,3,.,5,13*,6.6*
CC(=O)N[C@@H]1C[C@@H]2O[C@H](CO)CC[C@@H]2O[C@@H]1CCc1ccc(C#CC2(O)CCCC2)cc1,-3,.,.,.,.,.,.
O=C(O)CCCC[n+]1ccccc1,0,-7,.,.,.,.,.
C/C(=N\NC(=O)c1cccs1)c1cccnc1,8.4*,-2,2,0,5,0,1
COc1ccc(CNc2nc3ccccc3n2C)c(O)c1,8.1*,-4,3,.,4,9.3*,7.3*
SMILES,SMARCA2 activ,GalR3 antag,HIF act,Hsp70 act,FXN GAA850 act,SMARCA2 act conf,GAL4-VP16 Luc
COc1ccc(-c2ccc(C(=O)C3CC3)cc2)cc1,10*,-14,4,.,6,8.2*,15*
CN(CCCNC(=O)CCCOc1cc(=O)n(C)c2ccccc12)Cc1ccccc1,9.6*,-8,1,0,-1,2,3
Nc1nc2c(ncn2[C@@H]2O[C@H](C(=O)NCC3CCCCC3)[C@@H](O)[C@H]2O)c(=O)[nH]1,-6,-3,.,.,.,.,.
COc1cccc(C(=O)Nc2ccc(C(=O)O)cc2)c1,-2,-2,0,0,1,.,.
COc1ccc(Cl)c2sc(N(CCN(C)C)C(=O)CCS(=O)(=O)c3ccc(C)cc3)nc12,-1,-9,1,.,1,.,.
CCOC(=O)C1=NOC(C(=O)NC2CCCC2)(C(=O)C2CC2)C1 (stereo not given),-2,.,.,.,.,.,.
